# Inconclusive results are not listed. A call without a number means that no potency is given here. Values without a mark were called inactive. Calls of active or inactive are those of the source. Calls come from the whole dose curve; as a rule, active = well fitted curve in the direction sought with a large enough effect; inconclusive = small, poorly fitted or top-dose-only effect, or another doubt; inactive = no such curve, though single readings can be large; an effect the other way counts as inactive or inconclusive.
# Columns and labels:
# [1] = tested on: Zika virus NS2B-NS3 protease; assay: Primary screen GU AMC qHTS for Zika virus inhibitors (AID 1347154); note: nearly all actives have a fitted effect of over 70% in size
# How it was run: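 Unlinked Zika NS2B hydrophilic domain–NS3 protease complex at 25 nM in 10 mM Tris-HCl pH 8.0, 0.01% Tween 20, with an AMC peptide substrate. Fluorescence change (340/450 nm) over 15 min at room temperature, normalized to controls, fitted to 4-parameter Hill.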
# [2] = Primary qHTS for small molecule stabilizers of the endoplasmic reticulum resident proteome: Secreted ER Calcium Modulated Protein (SERCaMP) assay (AID 1508630)
# How it was run: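 GLuc-SERCaMP-expressing SH-SY5Y cells, pretreated 16 h with compound, are challenged with thapsigargin to empty ER calcium stores; after 4 h, coelenterazine is added directly to the medium and luminescence is imaged.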
Compound,"activity change, negative = inhibition [1]","activity change, negative = inhibition [2]",Potency [1],Potency [2]
CCCCCCCC/C=C\C/C=C\C/C=C\CCCC(=O)O,-5.55% [at 6.83 µM],18.3% [at 3.88 µM],–,–
CO[C@H]1C[C@@H]2CC[C@@H](C)[C@@](O)(O2)C(=O)C(=O)N2CCCC[C@H]2C(=O)O[C@H](C(C)C[C@H]2CC[C@@H](O)[C@H](OC)C2)CC(=O)[C@H](C)/C=C(\C)[C@@H](O)[C@@H](OC)C(=O)[C@H](C)C[C@H](C)/C=C/C=C/C=C/1C (stereo not given in full),–,–,inactive,inactive
O=P(O)(O)C(O)c1ccc2ccccc2c1 (stereo not given),–,–,inactive,inactive
C=C1/C(=C\C=C2\CCCC3(C)C2CCC3C(C)/C=C/C(O)C2CC2)CC(O)CC1O (stereo not given),–,–,inactive,inactive
O=C(O)CCc1cc(I)c(O)c(I)c1,–,–,inactive,inactive
CC[C@H](C)[C@H](NC(=O)[C@H](C)NC(=O)[C@H](CC(N)=O)NC(=O)[C@H](CCCCN)NC(=O)[C@H](Cc1ccccc1)NC(=O)[C@H](CC(C)C)NC(=O)[C@@H](NC(=O)[C@@H](NC(=O)[C@H](CC(C)C)NC(=O)[C@@H]1CCCN1C(=O)[C@@H](NC(=O)[C@H](CCC(N)=O)NC(=O)[C@H](CO)NC(=O)[C@H](CCCCN)NC(=O)[C@H](CCC(=O)O)NC(=O)[C@H](CO)NC(=O)[C@@H](NC(=O)[C@H](CCSC)NC(=O)[C@H](Cc1ccccc1)NC(=O)CNC(=O)CNC(=O)[C@@H](N)Cc1ccc(O)cc1)[C@@H](C)O)[C@@H](C)O)C(C)C)[C@@H](C)O)C(=O)N[C@H](C(=O)N[C@@H](CCCCN)C(=O)N[C@@H](CC(N)=O)C(=O)N[C@@H](C)C(=O)N[C@@H](Cc1ccc(O)cc1)C(=O)N[C@@H](CCCCN)C(=O)N[C@@H](CCCCN)C(=O)NCC(=O)N[C@@H](CCC(=O)O)C(=O)O)[C@@H](C)CC,2.8% [at 6.83 µM],-16.9% [at 3.88 µM],–,–
CC1CCC(C(C)C)C(P(=O)(c2ccccc2)c2ccccc2)C1 (stereo not given),–,–,inactive,inactive
CNC(=S)NCCCCc1cnc[nH]1,–,–,inactive,inactive
CC(N)COC(=O)C(CCCCN)NC(=O)Cc1c(-c2ccc3ccccc3c2)[nH]c2c1ccc1ccccc12 (stereo not given),–,–,inactive,inactive
O=c1ccn([C@@H]2O[C@H](COP(=O)(O)OP(=O)(O)OP(=O)(O)O)[C@@H](O)[C@H]2O)c(=O)[nH]1,–,–,inactive,inactive
C[C@@H](N)CCCP(=O)(O)O,–,–,inactive,inactive
CCCCC/C=C\C\C=C/C=C/C=C/[C@@H](SCC(NC(C)=O)C(=O)O)[C@@H](O)CCCC(=O)O (stereo not given in full),13.7% [at 0.59 µM],-5.72% [at 0.478 µM],–,–
CCCCCCCCCCCCCCCCCCOC[C@H](COP(=O)([O-])OCC[N+](C)(C)C)OC(C)=O,10.6% [at 6.83 µM],33.9% [at 3.88 µM],–,–
CCCCC[C@H](O)/C=C/C=C\C=C\C=C\[C@@H](O)[C@@H](O)CCCC(=O)O,15% [at 0.59 µM],7.52% [at 0.478 µM],–,–
N[C@](CC1c2ccccc2Oc2ccccc21)(C(=O)O)[C@H]1C[C@@H]1C(=O)O,–,–,inactive,inactive

# From PubChem BioAssay (NCATS)
